Experimental findings from the supplement of paper PMC6411743 are described below.

± gives the standard deviation of the averaged measurements. Of roughly 6,500 targets only a part is listed; those with the largest changes were picked by preference.

Chain of UniProt P51580 (P51580 whole entry): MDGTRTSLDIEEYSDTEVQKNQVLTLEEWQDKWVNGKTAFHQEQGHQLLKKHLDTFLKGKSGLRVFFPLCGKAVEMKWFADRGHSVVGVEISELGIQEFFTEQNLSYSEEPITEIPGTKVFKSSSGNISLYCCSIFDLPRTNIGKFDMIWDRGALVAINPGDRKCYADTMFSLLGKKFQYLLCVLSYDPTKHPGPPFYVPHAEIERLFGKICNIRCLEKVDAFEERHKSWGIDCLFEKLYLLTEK
Chain of UniProt P23458 (P23458 whole entry): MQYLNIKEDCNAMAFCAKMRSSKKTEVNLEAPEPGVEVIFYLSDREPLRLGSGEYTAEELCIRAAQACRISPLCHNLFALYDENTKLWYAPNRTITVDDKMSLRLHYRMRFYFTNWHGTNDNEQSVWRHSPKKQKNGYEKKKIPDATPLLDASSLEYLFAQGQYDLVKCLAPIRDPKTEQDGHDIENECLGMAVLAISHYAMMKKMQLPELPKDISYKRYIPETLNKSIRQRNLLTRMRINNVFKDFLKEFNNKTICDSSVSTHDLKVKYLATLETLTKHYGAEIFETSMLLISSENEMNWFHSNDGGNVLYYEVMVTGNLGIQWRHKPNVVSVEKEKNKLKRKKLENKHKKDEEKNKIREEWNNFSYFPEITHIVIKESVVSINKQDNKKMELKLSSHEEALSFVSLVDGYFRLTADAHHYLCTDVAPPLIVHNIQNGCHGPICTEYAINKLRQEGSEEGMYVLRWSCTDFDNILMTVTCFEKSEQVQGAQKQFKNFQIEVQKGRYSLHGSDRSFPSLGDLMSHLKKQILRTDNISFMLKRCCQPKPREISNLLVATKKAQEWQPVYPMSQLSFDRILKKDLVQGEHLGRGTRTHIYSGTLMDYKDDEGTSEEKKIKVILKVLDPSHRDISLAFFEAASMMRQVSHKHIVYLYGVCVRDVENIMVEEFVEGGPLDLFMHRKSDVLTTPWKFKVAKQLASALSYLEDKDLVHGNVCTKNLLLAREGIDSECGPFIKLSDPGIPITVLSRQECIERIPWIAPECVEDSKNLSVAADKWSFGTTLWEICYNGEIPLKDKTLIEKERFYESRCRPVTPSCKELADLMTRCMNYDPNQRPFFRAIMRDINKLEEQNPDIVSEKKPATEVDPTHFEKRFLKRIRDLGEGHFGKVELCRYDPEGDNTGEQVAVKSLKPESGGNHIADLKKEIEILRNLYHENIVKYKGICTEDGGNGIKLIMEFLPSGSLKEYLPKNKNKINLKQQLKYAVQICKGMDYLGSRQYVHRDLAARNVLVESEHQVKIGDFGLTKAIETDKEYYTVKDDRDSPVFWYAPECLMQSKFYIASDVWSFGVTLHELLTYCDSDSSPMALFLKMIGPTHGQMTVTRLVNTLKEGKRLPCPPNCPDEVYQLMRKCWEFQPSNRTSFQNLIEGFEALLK
Chain of UniProt P38935 (P38935 whole entry): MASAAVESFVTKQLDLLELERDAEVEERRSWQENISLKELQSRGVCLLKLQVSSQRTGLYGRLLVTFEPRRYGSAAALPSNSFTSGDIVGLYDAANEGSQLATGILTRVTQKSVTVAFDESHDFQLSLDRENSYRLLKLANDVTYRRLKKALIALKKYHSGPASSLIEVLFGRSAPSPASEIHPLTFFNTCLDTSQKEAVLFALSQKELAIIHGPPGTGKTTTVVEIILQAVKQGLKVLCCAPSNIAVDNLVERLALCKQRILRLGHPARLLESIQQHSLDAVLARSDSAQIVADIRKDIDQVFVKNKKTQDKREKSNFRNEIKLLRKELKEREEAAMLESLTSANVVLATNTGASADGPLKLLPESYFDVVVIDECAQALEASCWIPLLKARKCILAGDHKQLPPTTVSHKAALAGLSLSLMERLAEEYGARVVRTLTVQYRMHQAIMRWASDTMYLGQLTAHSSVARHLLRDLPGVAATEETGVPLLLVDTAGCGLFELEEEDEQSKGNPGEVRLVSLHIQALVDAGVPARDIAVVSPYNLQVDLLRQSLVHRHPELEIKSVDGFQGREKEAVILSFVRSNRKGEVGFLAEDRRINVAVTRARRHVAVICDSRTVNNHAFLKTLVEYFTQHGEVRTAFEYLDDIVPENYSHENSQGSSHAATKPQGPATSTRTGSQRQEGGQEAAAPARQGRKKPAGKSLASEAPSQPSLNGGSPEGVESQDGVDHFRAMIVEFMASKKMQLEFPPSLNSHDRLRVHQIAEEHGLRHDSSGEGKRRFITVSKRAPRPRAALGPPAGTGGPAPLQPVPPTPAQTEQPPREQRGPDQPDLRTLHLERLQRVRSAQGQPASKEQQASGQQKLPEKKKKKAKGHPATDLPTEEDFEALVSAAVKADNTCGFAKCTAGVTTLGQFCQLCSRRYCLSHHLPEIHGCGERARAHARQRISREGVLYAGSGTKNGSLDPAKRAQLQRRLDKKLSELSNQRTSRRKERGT
Chain of UniProt P05198 (P05198 whole entry): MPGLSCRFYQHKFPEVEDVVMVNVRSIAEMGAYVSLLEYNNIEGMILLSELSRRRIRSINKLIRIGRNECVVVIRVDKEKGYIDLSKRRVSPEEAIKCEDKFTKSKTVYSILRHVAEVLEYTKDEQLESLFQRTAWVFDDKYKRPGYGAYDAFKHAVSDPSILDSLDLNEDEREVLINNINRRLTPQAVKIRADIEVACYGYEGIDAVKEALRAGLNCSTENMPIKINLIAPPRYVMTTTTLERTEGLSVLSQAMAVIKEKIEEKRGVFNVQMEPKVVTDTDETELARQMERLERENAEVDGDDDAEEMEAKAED
Chain of UniProt P67870 (P67870 whole entry, one chain of several): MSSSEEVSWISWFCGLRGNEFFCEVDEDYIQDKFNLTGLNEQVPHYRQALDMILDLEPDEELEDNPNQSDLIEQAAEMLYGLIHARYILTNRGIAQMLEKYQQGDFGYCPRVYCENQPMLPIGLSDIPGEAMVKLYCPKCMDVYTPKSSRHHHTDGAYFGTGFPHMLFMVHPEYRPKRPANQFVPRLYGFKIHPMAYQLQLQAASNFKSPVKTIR
Chain of UniProt P11387 (P11387 whole entry): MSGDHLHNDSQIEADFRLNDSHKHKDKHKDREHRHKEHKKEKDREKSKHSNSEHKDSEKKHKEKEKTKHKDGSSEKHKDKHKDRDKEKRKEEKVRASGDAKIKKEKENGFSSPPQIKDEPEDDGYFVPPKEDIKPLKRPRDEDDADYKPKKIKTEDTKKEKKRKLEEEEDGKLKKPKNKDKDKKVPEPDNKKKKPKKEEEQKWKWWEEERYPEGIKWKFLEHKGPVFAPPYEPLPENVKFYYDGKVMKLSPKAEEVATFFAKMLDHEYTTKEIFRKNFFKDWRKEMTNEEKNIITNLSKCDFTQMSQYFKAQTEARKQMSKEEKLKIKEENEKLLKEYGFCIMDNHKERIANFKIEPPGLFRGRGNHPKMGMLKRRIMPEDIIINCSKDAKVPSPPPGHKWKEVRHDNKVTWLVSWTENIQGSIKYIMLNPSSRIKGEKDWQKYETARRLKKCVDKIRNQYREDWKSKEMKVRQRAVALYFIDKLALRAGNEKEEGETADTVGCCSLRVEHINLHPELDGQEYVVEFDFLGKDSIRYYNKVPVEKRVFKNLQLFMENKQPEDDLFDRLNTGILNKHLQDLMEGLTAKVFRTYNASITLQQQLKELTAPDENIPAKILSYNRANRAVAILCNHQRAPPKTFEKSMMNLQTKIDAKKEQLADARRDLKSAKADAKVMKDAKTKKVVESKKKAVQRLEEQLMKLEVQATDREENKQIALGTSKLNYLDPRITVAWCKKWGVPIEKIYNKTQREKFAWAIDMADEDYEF
Chain of UniProt P28161 (P28161 whole entry): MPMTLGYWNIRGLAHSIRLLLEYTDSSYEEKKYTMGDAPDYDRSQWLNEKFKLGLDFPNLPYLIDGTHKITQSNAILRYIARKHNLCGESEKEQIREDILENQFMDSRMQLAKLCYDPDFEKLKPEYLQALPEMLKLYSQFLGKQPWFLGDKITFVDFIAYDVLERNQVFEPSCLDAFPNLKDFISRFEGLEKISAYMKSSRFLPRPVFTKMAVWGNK
Chain of UniProt Q00534 (Q00534 whole entry): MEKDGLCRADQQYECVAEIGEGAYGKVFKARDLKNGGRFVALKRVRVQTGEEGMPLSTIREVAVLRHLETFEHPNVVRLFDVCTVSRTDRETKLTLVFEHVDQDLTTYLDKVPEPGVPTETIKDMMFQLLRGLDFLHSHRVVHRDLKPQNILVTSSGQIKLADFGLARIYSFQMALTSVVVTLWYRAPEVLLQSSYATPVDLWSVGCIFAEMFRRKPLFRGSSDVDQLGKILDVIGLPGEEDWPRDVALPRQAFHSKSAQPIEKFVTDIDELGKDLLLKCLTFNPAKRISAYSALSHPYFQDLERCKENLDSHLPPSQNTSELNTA
Chain of UniProt P22087 (P22087 whole entry): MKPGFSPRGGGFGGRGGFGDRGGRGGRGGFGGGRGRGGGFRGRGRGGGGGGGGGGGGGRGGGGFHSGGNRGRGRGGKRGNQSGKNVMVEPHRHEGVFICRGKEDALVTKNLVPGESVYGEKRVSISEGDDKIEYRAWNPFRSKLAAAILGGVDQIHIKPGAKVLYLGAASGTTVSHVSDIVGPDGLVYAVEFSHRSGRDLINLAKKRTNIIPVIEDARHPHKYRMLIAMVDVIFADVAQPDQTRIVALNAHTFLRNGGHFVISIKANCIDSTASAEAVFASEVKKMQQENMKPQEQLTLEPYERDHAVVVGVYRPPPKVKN
Chain of UniProt O75718 (O75718 whole entry): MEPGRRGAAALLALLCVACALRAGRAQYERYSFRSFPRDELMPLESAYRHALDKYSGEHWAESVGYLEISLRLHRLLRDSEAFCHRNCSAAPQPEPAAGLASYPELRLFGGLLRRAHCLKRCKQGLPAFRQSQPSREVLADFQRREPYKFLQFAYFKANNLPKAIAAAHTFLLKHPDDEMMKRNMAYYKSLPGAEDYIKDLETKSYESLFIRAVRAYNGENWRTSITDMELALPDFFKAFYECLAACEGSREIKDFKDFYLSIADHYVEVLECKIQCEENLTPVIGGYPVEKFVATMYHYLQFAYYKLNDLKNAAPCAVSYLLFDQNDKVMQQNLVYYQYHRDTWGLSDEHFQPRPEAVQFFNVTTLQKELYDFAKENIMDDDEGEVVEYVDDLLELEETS

Compound in the first assay: Nc1ncnc2c1ncn2[C@@H]1O[C@H](COP(=O)(O)OP(=O)(O)OP(=O)(O)O)[C@@H](O)[C@H]1O [adenosine triphosphate]
As to the kind of experiment: NP40-soluble protein abundance relative to vehicle (solubility fold change) (ratio); higher = more soluble protein in presence of ATP. Conditions: concentration: 1mM. A digest of the protocol: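 Jurkat crude lysate prepared with a Dounce homogeniser was treated at eight concentrations spanning 0.1 to 10 mM, 10 min at room temperature then 3 min at 37 °C. Solubilisation with 0.8% NP40 and benzonase and ultracentrifugation preceded TMT labelling of the supernatant for LC-MS/MS. Fold change against the detergent-processed vehicle was determined per replicate from vsn-normalised intensities, across three independent experiments.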
Consider FXR2 (UniProt P51116), for which the NP40-soluble protein abundance turned out to be 1.68 ± 0.23.
Same read-out and setting: to UROS (UniProt P10746) belongs 0.973 ± 0.029; to IDH1 (UniProt O75874), 0.993 ± 0.056; to GSTM2 (UniProt P28161), 0.96 ± 0.07.
On the same count and under the same terms, as for EIF2S1 (UniProt P05198), the figure is 1.04 ± 0.043; as for HSP90AB1 (UniProt P08238), 1.01 ± 0.063; as for UniProt P62253, 1.06 ± 0.053.
The same measure, in the same setting: as for CDKN1B (UniProt P46527), the figure is 0.964 ± 0.099; as for CRTAP (UniProt O75718), 1.11 ± 0.024.
Take PRIM2 (UniProt P49643): the NP40-soluble protein abundance stood at 1.03 ± 0.057.
On the same count and under the same terms, as for UniProt O95639|O95639-2|O95639-3, the figure is 1.3 ± 0.028.
The same measure, in the same setting: as for ATF1 (UniProt P18846), the figure is 0.986 ± 0.2.
In the case of SGPL1 (UniProt O95470), the NP40-soluble protein abundance worked out at 1.05 ± 0.14.
The same measure, in the same setting: as for UniProt Q02078-2|Q02078-6, the figure is 0.954 ± 0.086; as for TOP1 (UniProt P11387), 1.05 ± 0.019.
Same read-out and setting: to IGHMBP2 (UniProt P38935) belongs 1.41 ± 0.11; to CDK6 (UniProt Q00534), 0.984 ± 0.047.
Turning to “UniProt P11388|P11388-2|P11388-3|P11388-4”, the NP40-soluble protein abundance was 1.31 ± 0.066.
The same measure, in the same setting: as for HSPA4L (UniProt O95757), the figure is 0.964 ± 0.015.
On the same count and under the same terms, to SOAT1 (UniProt P35610) belongs 1.02 ± 0.042; to HMGN1 (UniProt P05114), 1.23 ± 0.32.
Same read-out and setting: as for UniProt Q01826|Q01826-2, the figure is 0.952 ± 0.051; as for UniProt P67870|Q5SRQ6, 0.972 ± 0.024; as for TPMT (UniProt P51580), 1 ± 0.084.
As to C1QBP (UniProt Q07021), the NP40-soluble protein abundance amounted to 1.15 ± 0.48.
CD53 (UniProt P19397): the NP40-soluble protein abundance is 0.898 ± 0.042.
The same measure, in the same setting: to “UniProt P18583|P18583-5|P18583-7|P18583-9” belongs 1.28 ± 0.057.
The same measure, in the same setting: as for AKR1A1 (UniProt P14550), the figure is 0.989 ± 0.046.
The same measure, in the same setting: to JAK1 (UniProt P23458) belongs 1.21 ± 0.015.
Regarding CDKN2D (UniProt P55273), the NP40-soluble protein abundance is 0.959 ± 0.065.
The same measure, in the same setting: to FBL (UniProt P22087) belongs 1.11 ± 0.075.

Still in this assay, the particulars now being: concentration: 2mM.
Take FXR2 (UniProt P51116): the NP40-soluble protein abundance stood at 1.77 ± 0.15.
Same read-out and setting: as for UROS (UniProt P10746), the figure is 0.988 ± 0.041; as for IDH1 (UniProt O75874), 0.988 ± 0.038; as for GSTM2 (UniProt P28161), 0.952 ± 0.054.
The same measure, in the same setting: as for EIF2S1 (UniProt P05198), the figure is 1.05 ± 0.034; as for HSP90AB1 (UniProt P08238), 0.99 ± 0.052.
On the same count and under the same terms, to UniProt P62253 belongs 1.05 ± 0.071; to CDKN1B (UniProt P46527), 0.998 ± 0.057; to CRTAP (UniProt O75718), 1.14 ± 0.032.
Consider PRIM2 (UniProt P49643), for which the NP40-soluble protein abundance turned out to be 1.02 ± 0.025.
The same measure, in the same setting: to UniProt O95639|O95639-2|O95639-3 belongs 1.38 ± 0.046; to ATF1 (UniProt P18846), 0.951 ± 0.033.
On to SGPL1 (UniProt O95470), for which the NP40-soluble protein abundance is 1.03 ± 0.1.
As to UniProt Q02078-2|Q02078-6, the NP40-soluble protein abundance amounted to 0.939 ± 0.046.
Same read-out and setting: to TOP1 (UniProt P11387) belongs 1.088 ± 0.0094.
On the same count and under the same terms, as for IGHMBP2 (UniProt P38935), the figure is 1.59 ± 0.088; as for CDK6 (UniProt Q00534), 0.999 ± 0.051.
On the same count and under the same terms, as for “UniProt P11388|P11388-2|P11388-3|P11388-4”, the figure is 1.41 ± 0.062; as for HSPA4L (UniProt O95757), 0.9785 ± 0.0092; as for SOAT1 (UniProt P35610), 1 ± 0.028.
For HMGN1 (UniProt P05114), the NP40-soluble protein abundance is 2 ± 0.51.
Still for that read-out and setting: to UniProt Q01826|Q01826-2 belongs 0.96 ± 0.023.
The same measure, in the same setting: to UniProt P67870|Q5SRQ6 belongs 1 ± 0.021; to TPMT (UniProt P51580), 1 ± 0.077.
On to C1QBP (UniProt Q07021), for which the NP40-soluble protein abundance came out at 0.69 ± 0.36.
On the same count and under the same terms, as for CD53 (UniProt P19397), the figure is 0.833 ± 0.05; as for “UniProt P18583|P18583-5|P18583-7|P18583-9”, 1.3 ± 0.075.
Same read-out and setting: to AKR1A1 (UniProt P14550) belongs 0.979 ± 0.047; to JAK1 (UniProt P23458), 1.21 ± 0.022; to CDKN2D (UniProt P55273), 0.928 ± 0.036.
Regarding FBL (UniProt P22087), the NP40-soluble protein abundance was determined as 1.13 ± 0.058.

The assay is the same for the next values; noted with them: concentration: 4mM.
For FXR2 (UniProt P51116), the NP40-soluble protein abundance worked out at 2.06 ± 0.29.
On the same count and under the same terms, as for UROS (UniProt P10746), the figure is 0.98 ± 0.061; as for IDH1 (UniProt O75874), 0.94 ± 0.052; as for GSTM2 (UniProt P28161), 0.886 ± 0.043.
The same measure, in the same setting: as for EIF2S1 (UniProt P05198), the figure is 1.02 ± 0.027; as for HSP90AB1 (UniProt P08238), 0.983 ± 0.05.
Same read-out and setting: to UniProt P62253 belongs 1 ± 0.07; to CDKN1B (UniProt P46527), 0.985 ± 0.08; to CRTAP (UniProt O75718), 1.16 ± 0.024.
For the target PRIM2 (UniProt P49643), the NP40-soluble protein abundance stood at 1.02 ± 0.032.
The same measure, in the same setting: as for UniProt O95639|O95639-2|O95639-3, the figure is 1.52 ± 0.06; as for ATF1 (UniProt P18846), 1.02 ± 0.14.
As to SGPL1 (UniProt O95470), the NP40-soluble protein abundance was determined as 1.02 ± 0.086.
For UniProt Q02078-2|Q02078-6, the NP40-soluble protein abundance turned out to be 0.936 ± 0.065.
Same read-out and setting: as for TOP1 (UniProt P11387), the figure is 1.22 ± 0.028; as for IGHMBP2 (UniProt P38935), 1.84 ± 0.09.
On the same count and under the same terms, as for CDK6 (UniProt Q00534), the figure is 0.988 ± 0.05.
The same measure, in the same setting: to “UniProt P11388|P11388-2|P11388-3|P11388-4” belongs 1.64 ± 0.06.
Consider HSPA4L (UniProt O95757), for which the NP40-soluble protein abundance amounted to 0.951 ± 0.018.
The same measure, in the same setting: to SOAT1 (UniProt P35610) belongs 0.999 ± 0.055; to HMGN1 (UniProt P05114), 1.5 ± 0.35; to UniProt Q01826|Q01826-2, 0.919 ± 0.039.
The same measure, in the same setting: as for UniProt P67870|Q5SRQ6, the figure is 1.013 ± 0.0063; as for TPMT (UniProt P51580), 0.985 ± 0.064.
On to C1QBP (UniProt Q07021), for which the NP40-soluble protein abundance was 1.21 ± 0.26.
As for CD53 (UniProt P19397), the NP40-soluble protein abundance was 0.85 ± 0.06.
Still for that read-out and setting: as for “UniProt P18583|P18583-5|P18583-7|P18583-9”, the figure is 1.36 ± 0.099; as for AKR1A1 (UniProt P14550), 0.956 ± 0.048.
Same read-out and setting: as for JAK1 (UniProt P23458), the figure is 1.23 ± 0.032; as for CDKN2D (UniProt P55273), 0.953 ± 0.046; as for FBL (UniProt P22087), 1.25 ± 0.047.
